The target in assay [1] is Calcium and integrin-binding protein 1 (Homo sapiens) (UniProt Q99828). The assay is described as follows: Primary qHTS for Identification of Calcium Integrin Binding Protein 1 (CIB1) Competitor (AID 1508620; active means well fitted curve in the direction sought with a large enough effect; an effect the other way counts as inactive or inconclusive;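 further: GST tagged CIB1 binding a fluorescein labelled alphaIIb integrin peptide tracer; top concentration of the series differs between compounds; on the % scale 0 is the no-effect control and ±100 the full control effect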). The essentials:
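CIB1-GST (1 uM final) and compound incubated 15 min at room temperature before adding FITC-alphaIIb peptide tracer (100 nM final). Competition for binding read by fluorescence polarization (ex 480, em 540) after another 15 min at room temperature.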

Assay [2] can be described thus: A High-Content qHTS Against Drug Library for the Identification of Small Molecules that Inhibit DYT1 Early Onset Primary Dystonia-Associated Cell Pathology (AID 1645839; calls by dose curve; further: series mostly up to about 46 µM). The essentials:
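In this high-content image screen, delE TorsinA mislocalization in inducible Flp-In 293 cells is scored as %pathology, with cell count serving as the counterscreen. Compound exposure lasts 48 h under tetracycline induction in reduced-serum medium.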

For assay [3], the target named is Cytochrome P450 2D6 (Homo sapiens) (UniProt P10635). Briefly: Cytochrome P450 family 2 subfamily D member 6 (CYP2D6) small molecule antagonists: luciferase biochemical (cell-free) qHTS assay (AID 1645840). Further: nearly all actives have a fitted effect of over 55% in size. Further: potency means the concentration at half of the fitted maximal effect. On activity change, negative = inhibition: series mostly up to about 57 µM; on the % scale 0 is the no-effect control and ±100 the full control effect. The essentials: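 P450-Glo luminescent screen: recombinant CYP2D6 enzyme–proluciferin substrate mix preincubated with compound 10 min at room temperature, then NADPH regeneration added for 1 h at room temperature. Detection reagent added for 20 min; luciferin light read as relative luminescence units.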
Cytochrome P450 2D6 (Homo sapiens), sequence (P10635 whole entry, looked up): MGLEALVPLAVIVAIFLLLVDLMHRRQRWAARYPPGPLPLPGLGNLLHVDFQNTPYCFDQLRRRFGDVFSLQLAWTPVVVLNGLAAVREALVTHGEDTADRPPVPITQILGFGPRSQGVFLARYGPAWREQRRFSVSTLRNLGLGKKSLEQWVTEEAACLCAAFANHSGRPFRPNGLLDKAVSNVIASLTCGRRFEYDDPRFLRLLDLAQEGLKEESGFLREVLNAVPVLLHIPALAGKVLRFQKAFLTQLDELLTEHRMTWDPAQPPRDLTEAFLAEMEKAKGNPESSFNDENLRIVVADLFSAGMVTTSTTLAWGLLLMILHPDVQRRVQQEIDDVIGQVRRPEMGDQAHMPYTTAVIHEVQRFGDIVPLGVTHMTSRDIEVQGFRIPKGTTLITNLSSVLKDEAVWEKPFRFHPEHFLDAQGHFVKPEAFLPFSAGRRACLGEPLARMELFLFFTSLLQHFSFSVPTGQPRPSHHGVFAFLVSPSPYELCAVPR

In assay [4] the target is Cytochrome P450 2C9 (Homo sapiens) (UniProt P11712). The assay is described as follows: Cytochrome P450 family 2 subfamily C member 9 (CYP2C9) small molecule antagonists: luciferase biochemical (cell-free) qHTS assay (AID 1645842). Further: nearly all actives have a fitted effect of over 55% in size. Further: potency means the concentration at half of the fitted maximal effect. In short, it runs like this: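 Luminescence, after 20 min with luciferin detection reagent, reflected CYP2C9 turnover during a 1 h NADPH-driven reaction at 37C. Enzyme-substrate mix contained 0.4% bovine serum albumin and was preincubated with compound 10 min at room temperature.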
Cytochrome P450 2C9 (Homo sapiens), sequence (P11712 whole entry, looked up): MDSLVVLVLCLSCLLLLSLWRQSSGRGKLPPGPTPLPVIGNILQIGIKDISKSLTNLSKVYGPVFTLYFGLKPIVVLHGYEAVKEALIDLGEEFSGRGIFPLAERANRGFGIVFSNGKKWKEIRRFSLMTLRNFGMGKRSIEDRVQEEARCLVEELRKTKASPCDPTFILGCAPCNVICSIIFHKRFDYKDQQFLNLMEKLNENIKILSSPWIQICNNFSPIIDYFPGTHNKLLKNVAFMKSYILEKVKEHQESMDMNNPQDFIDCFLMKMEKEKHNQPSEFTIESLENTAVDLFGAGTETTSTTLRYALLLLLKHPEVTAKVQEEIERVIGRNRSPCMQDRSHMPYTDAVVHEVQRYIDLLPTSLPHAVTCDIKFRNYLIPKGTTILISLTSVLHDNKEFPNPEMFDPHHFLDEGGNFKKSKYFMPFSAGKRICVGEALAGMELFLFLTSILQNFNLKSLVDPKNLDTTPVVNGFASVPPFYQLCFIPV

Assay [5] deals with Cytochrome P450 3A4 (Homo sapiens) (UniProt P08684). The assay is described as follows: Cytochrome P450 family 3 subfamily A member 4 (CYP3A4) small molecule antagonists: luciferase qHTS assay (AID 1645841). Further: nearly all actives have a fitted effect of over 45% in size. The essentials: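 Luminescent CYP3A4 activity readout: compounds plus enzyme-substrate mix 10 min at room temperature, reaction started with NADPH regenerating system for 1 h, stopped with detection reagent, read after 20 min. Ketoconazole served as control.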
Cytochrome P450 3A4 (Homo sapiens), sequence (P08684 whole entry, looked up): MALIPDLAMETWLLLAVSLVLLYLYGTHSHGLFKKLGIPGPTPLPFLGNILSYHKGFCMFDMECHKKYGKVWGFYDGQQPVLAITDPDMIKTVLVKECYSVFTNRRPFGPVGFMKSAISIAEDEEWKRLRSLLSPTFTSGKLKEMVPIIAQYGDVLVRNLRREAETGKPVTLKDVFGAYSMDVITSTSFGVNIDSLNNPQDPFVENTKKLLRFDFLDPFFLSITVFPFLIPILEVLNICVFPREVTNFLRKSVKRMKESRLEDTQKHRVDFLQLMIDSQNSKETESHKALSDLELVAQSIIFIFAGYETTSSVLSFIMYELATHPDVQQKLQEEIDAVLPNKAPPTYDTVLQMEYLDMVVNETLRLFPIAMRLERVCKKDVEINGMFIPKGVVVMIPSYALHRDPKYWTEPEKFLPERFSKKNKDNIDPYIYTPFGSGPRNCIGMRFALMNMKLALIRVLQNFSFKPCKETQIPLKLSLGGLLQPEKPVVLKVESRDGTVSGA

Assay [6] can be described thus: Primary qHTS for small molecule stabilizers of the endoplasmic reticulum resident proteome: Secreted ER Calcium Modulated Protein (SERCaMP) assay (AID 1508630; active means well fitted curve in the direction sought with a large enough effect; an effect the other way counts as inactive or inconclusive; further: on the % scale 0 is the no-effect control and ±100 the full control effect). In short, it runs like this: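 GLuc-SERCaMP-expressing SH-SY5Y cells, pretreated 16 h with compound, are challenged with thapsigargin to empty ER calcium stores; after 4 h, coelenterazine is added directly to the medium and luminescence is imaged.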

A short description of assay [7]: Counterscreen qHTS for small molecule stabilizers of the endoplasmic reticulum resident proteome: GLuc-NoTag assay (AID 1508627; active means well fitted curve in the direction sought with a large enough effect; an effect the other way counts as inactive or inconclusive;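 further: SH-SY5Y cells given compound then 100 nM thapsigargin to empty ER calcium; series mostly up to about 76 µM; 0% = thapsigargin alone and -100% = DMSO vehicle control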). The essentials:
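Luminescence of Gaussia luciferase secreted into the medium (coelenterazine, 0.07x final, unlysed cells) was the read-out. Human SH-SY5Y neuroblastoma cells constitutively secreting untagged GLuc received compound for 19 h, then 100 nM thapsigargin for 4 h.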

Assay [8] is described as follows: Confirmatory qHTS for small molecule stabilizers of the endoplasmic reticulum resident proteome: Secreted ER Calcium Modulated Protein (SERCaMP) assay (AID 1508628; active means well fitted curve in the direction sought with a large enough effect; an effect the other way counts as inactive or inconclusive;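 further: SH-SY5Y cells given compound 16 h then thapsigargin 100 nM for 4 h; series mostly up to about 76 µM; on the % scale 0 is the no-effect control and ±100 the full control effect; nearly all actives have a fitted effect of over 40% in size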). In short, it runs like this:
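We seeded SH-SY5Y-GLuc-SERCaMP cells, added compounds (three concentrations in the primary run, eleven up to 76.6 uM in confirmation), incubated 16 h, depleted ER calcium with thapsigargin, and read luciferase 4 h later.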

Assay [9] can be described thus: Cell Viability qHTS for small molecule stabilizers of the endoplasmic reticulum resident proteome (AID 1508629; active means well fitted curve in the direction sought with a large enough effect; an effect the other way counts as inactive or inconclusive;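 further: human SH-SY5Y neuroblastoma cells carrying the GLuc-SERCaMP reporter; compound exposure about 46 h in total before the viability read; on the % scale 0 is the no-effect control and ±100 the full control effect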). The settings on record: cell viability counter-screen, 100 nM thapsigargin for final 4 h.

Results filed as inconclusive are left out. A number with no mark means an inactive call. Activity calls are given as the source filed them. Unless noted, the call rests on the fitted dose curve; in most records, active means well fitted curve in the direction sought with a large enough effect in the repeat runs; inconclusive means weak or mixed curves; inactive means no such curve, though single readings can be large; an effect the other way counts as inactive or inconclusive.

Calcium and integrin-binding protein 1 (Homo sapiens), sequence (Q99828 whole entry, looked up): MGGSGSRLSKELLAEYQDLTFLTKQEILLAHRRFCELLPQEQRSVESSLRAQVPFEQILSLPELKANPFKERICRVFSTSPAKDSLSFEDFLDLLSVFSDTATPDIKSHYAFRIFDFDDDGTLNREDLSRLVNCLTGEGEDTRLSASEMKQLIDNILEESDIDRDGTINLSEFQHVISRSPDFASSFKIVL

With `C/C=C/c1ccc(O)c(OC)c1`, the Potency result in assay [1], in [2] and in assay [3] was “inactive” throughout. In addition, in [4], the Potency was 2.19 µM (active).

For the molecule `CN1CCN(C2=Nc3ccccc3Sc3ccc(Cl)cc32)CC1`, the Potency result in [1], in [2] and in assay [4] was “inactive” in each case. Further, the Potency in assay [3] was 15.5 µM (active).

As to `CCOc1ccccc1OCCN[C@H](C)Cc1ccc(OC)c(S(N)(=O)=O)c1`, the Potency entry in assay [1], in assay [2] and in assay [4] was “inactive” each time. The Potency in assay [3] is 15.5 µM (active).

On to `O=C(CCN1CCN2CCCC2C1)N1c2ccccc2Sc2ccc(Cl)cc21` (stereo not given), for which the Potency result in [1], in assay [2] and in assay [4] was “inactive” each time. In assay [3], the Potency is 6.74 µM (active).

Regarding `Cc1ccc(S(=O)(=O)NC(=O)NC2CCCC2)cc1`, the Potency entry in assay [1], in assay [2], in assay [3] and in [4] was “inactive” in each case.

Regarding `CCOC(=O)[C@@](C)(N)Cc1ccc(O)c(O)c1`, the Potency result in assay [1], in [2] and in assay [4] was “inactive” throughout. In addition, in assay [3], the Potency was 7.76 µM (active).

With `FC(F)(F)C(F)(F)C(F)(F)C(F)(F)C(F)(F)C(F)(F)C(F)(F)C(F)(F)Br`, the Potency entry in assay [1], in assay [2], in assay [3] and in [4] was “inactive” in each case.

Regarding `CCOc1ccccc1C(N)=O`, the Potency result in assay [1], in assay [2], in [3] and in assay [4] was “inactive” each time.

For `O=C(O)c1ccc(S(=O)(=O)N(Cl)Cl)cc1`, the Potency entry in [1], in assay [2], in assay [3] and in [4] was “inactive” throughout.

For the molecule `CC(=O)Nc1ccc(CC(=O)O)cc1`, the Potency entry in assay [1], in assay [2], in assay [3] and in assay [4] was “inactive” throughout.

As to `CCCc1ncc(C[n+]2ccccc2C)c(N)n1`, the Potency result in assay [1], in assay [2], in [3] and in assay [4] was “inactive” each time.

For `O=C(O)C1(C(=O)O)CCC1.[NH2-].[NH2-].[Pt+2]`, the Potency entry in [1], in assay [2] and in [5] was “inactive” each time. Besides, the Potency in assay [3] was 19.5 µM (active).

For the molecule `CCCCNc1ccc(C(=O)OCCOCCOCCOCCOCCOCCOCCOCCOCCOC)cc1`, the Potency entry in assay [1], in assay [2] and in assay [3] was “inactive” in each case. In addition, in assay [4], the Potency was 6.92 µM (active).

Consider `N[C@H](C(=O)O)[C@@H](O)c1ccc(O)c(O)c1`, for which the Potency entry in assay [1], in assay [2], in [3] and in [4] was “inactive” each time.

For `CCCCNC(=O)NS(=O)(=O)c1ccc(N)cc1`, the Potency entry in [1], in [2], in assay [3] and in [4] was “inactive” in each case.

As to `COc1cc(NS(=O)(=O)c2ccc(N)cc2)ncn1`, the Potency result in assay [1], in assay [2], in [3] and in assay [4] was “inactive” in each case.

In the case of `O=C(O)P(=O)(O)O`, the Potency result in [1], in [2], in [3] and in [4] was “inactive” each time.

Turning to `Cc1cccc(C)c1NC(=O)c1ccccc1C(=O)O`, the Potency result in [1], in [2], in [3] and in assay [4] was “inactive” in each case.

In the case of `CC(=O)N[C@@H](CCC(=O)O)C(=O)O`, the Potency entry in [1], in assay [2], in assay [3] and in [4] was “inactive” each time.

As to `O=[N+]([O-])c1ccc(/C=N\O)o1`, the Potency result in assay [1], in [2] and in [4] was “inactive” in each case. Moreover, the Potency in [3] is 13.8 µM (active).

Consider `CCCCCCCCOc1ccc(C(=O)c2ccccc2)c(O)c1`, for which the Potency entry in assay [1], in assay [2], in assay [3] and in assay [4] was “inactive” throughout.

`CC(C(=O)O)c1cccc(Oc2ccccc2)c1` (stereo not given): the Potency entry in [1], in assay [2] and in assay [3] was “inactive” in each case.

For `Cc1cc(C)cc(OCC2CNC(=O)O2)c1` (stereo not given), the Potency result in assay [1], in [2], in assay [3] and in assay [4] was “inactive” each time.

`CC1(C)OC[C@@H]2O[C@@]3(C(=O)O)OC(C)(C)O[C@H]3[C@@H]2O1`: the Potency result in assay [1], in assay [2], in [3], in [5] and in assay [4] was “inactive” in each case.

Consider `Nc1ccc(C(=O)NCC(=O)O)cc1`, for which the Potency result in assay [1], in [2], in [3] and in assay [4] was “inactive” throughout.

Consider `CCCCCCCCCCCCCC(=O)OC(C)C`, for which the Potency result in [6], in assay [2], in [3] and in [4] was “inactive” each time.

`C#C[C@]1(O)CC[C@H]2[C@@H]3CCC4=Cc5oncc5C[C@]4(C)[C@H]3CC[C@@]21C`: in [6], the Potency result was “inactive”.

Take `CCC1NC(=O)c2cc(S(N)(=O)=O)c(Cl)cc2N1` (stereo not given): the Potency entry in assay [6] and in [2] was “inactive” in each case.

As for `CC(=O)Nc1ccc(OCC(O)CNC(C)C)cc1` (stereo not given), the Potency result in assay [6], in assay [2], in assay [3] and in [4] was “inactive” throughout.

For `CC(=O)O[C@]1(C(C)=O)CC[C@H]2[C@@H]3C=C(C)C4=CC(=O)CC[C@]4(C)[C@H]3CC[C@@]21C`, the Potency entry in assay [6], in assay [2] and in assay [3] was “inactive” in each case. Further, the Potency in assay [4] is 12.3 µM (active).

In the case of `CN1CCC(OC(c2ccccc2)c2ccccc2)CC1`, the Potency entry in assay [7] and in assay [8] was “inactive” each time. For the same molecule, in [9], the max response is 7.61%.

For `Cc1ccc2c(Br)cc(Br)c(O)c2n1`, the Potency entry in assay [1], in assay [3] and in assay [4] was “inactive” each time.

For `CCCCCCCCCCCCOCCOCCOCCOCCOCCOCCOCCOCCOCCO`, the Potency result in assay [1] was “inactive”. The figures for the Potency in [3] and in assay [4] were 12.3 µM (active) and 21.9 µM (active), respectively.

On to `CC(=O)NO`, for which the Potency entry in assay [1], in [2] and in [4] was “inactive” each time.

Turning to `CCc1oc2ccccc2c1C(=O)c1cc(Br)c(O)c(Br)c1`, the Potency entry in assay [6] was “inactive”.

As for `CO[C@H]1C=CO[C@@]2(C)Oc3c(C)c(O)c4c(O)c(c(/C=N/N5CCN(C)CC5)c(O)c4c3C2=O)NC(=O)/C(C)=C\C=C[C@H](C)[C@H](O)[C@@H](C)[C@@H](O)[C@@H](C)[C@H](OC(C)=O)[C@@H]1C`, the Potency entry in assay [1] and in assay [3] was “inactive” throughout.

Take `CCCCCCCCCCCCCCC[C@H](O)[C@@H](N)CO`: the Potency result in [7], in assay [8] and in assay [4] was “inactive” in each case. Moreover, the activity change, negative = inhibition in assay [6] is -27.1% [at 3.88 µM]. Also, the Potency in [3] was 9.77 µM (active).

The values above are taken from PubChem BioAssay (NCATS).
